Source: PubChem BioAssay
Calls of active or inactive are those of the source. Unless noted, how the calls were made is not given here.

Key:
[1] = A549 cell viability effects, profiling panel, calcein-AM fluorescence, 48 h, basal (AID 1162); settings: higher = more signal; further: test concentration not given here
[2] = adipocyte viability effects, profiling panel, cell-based, 3T3-L1 adipocytes, calcein-AM fluorescence, 48 h, basal (AID 1163); settings: 3T3-L1 adipocytes viability, higher = more signal; further: test concentration not given here
[3] = HepG2 cell viability effects, profiling panel, calcein-AM fluorescence, 48 h, basal (AID 1164); settings: higher = more signal; further: test concentration not given here
[4] = MM1S cell viability effects, profiling panel, calcein-AM fluorescence, 48 h, basal (AID 1165); settings: higher = more signal;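 further: viability of MM1S multiple myeloma cells under basal unstimulated conditions; test concentration not given here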
[5] = basal RPMI8226 viability, no added stimulus, profiling panel, cell-based, calcein-AM fluorescence, 48 h, PK04 Diversity Set (AID 1166); settings: higher = more signal; RPMI8226 myeloma viability, calcein-AM fluorescence, 48 h unless noted;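 further: cells grown under basal conditions without added stimulus; test concentration not given here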
[6] = basal HepG2 mitochondrial membrane potential changes, profiling panel, cell-based, JC-1 fluorescence, 24 h, 100 nL compound (AID 1167); settings: higher = more signal; further: test concentration not given here
[7] = basal 3T3-L1 adipocyte mitochondrial potential changes, profiling panel, cell-based, JC-1 fluorescence, 3T3-L1 adipocytes, 24 h, 100 nL compound (AID 1168); settings: JC-1 mitochondrial fluorescence; higher = more signal, called active from +8 up or from −8 down unless noted; further: test concentration not given here
[8] = basal RPMI8226 mitochondrial membrane potential changes, profiling panel, cell-based, JC-1 fluorescence, 24 h, 100 nL compound (AID 1169); settings: higher = more signal; RPMI8226 myeloma, JC-1 mitochondrial potential fluorescence, 24 h unless noted; further: test concentration not given here
[9] = basal MM1S mitochondrial membrane potential changes, profiling panel, cell-based, JC-1 fluorescence, 24 h, 100 nL compound (AID 1170); settings: higher = more signal; further: test concentration not given here
[10] = A549 lung cancer cell viability effects, profiling panel, resazurin fluorescence, 24 h, PK04 Diversity Set (AID 1171); settings: higher = more signal, called active from +8 up or from −8 down unless noted; further: test concentration not given here
[11] = HepG2 liver cancer cell viability effects, profiling panel, resazurin fluorescence, 24 h, PK04 Diversity Set (AID 1172); settings: higher = more signal; further: test concentration not given here
[12] = basal S. cerevisiae growth modulation, no modifier, primary screen, OD600, strain BY4716, 24 h, basal condition (AID 1173); settings: OD600, 24 h; higher = more signal, called active from +8 up or from −8 down unless noted
[13] = MM1S myeloma cell viability, profiling panel, resazurin fluorescence, basal, 24 h, PK04 Diversity Set (AID 1174); settings: higher = more signal, called active from +8 up or from −8 down unless noted;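 further: MM1S multiple myeloma cell line; test concentration not given here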
[14] = target: Dihydroorotate dehydrogenase (quinone), mitochondrial (Plasmodium falciparum (isolate 3D7)) (UniProt Q08210); assay: PfDHODH enzyme inhibitors, primary screen, biochemical, C-terminal His tag, absorbance 600 nm (AID 1175); settings: DCIP absorbance 600 nm; higher = more signal, called active from +8 up or from −8 down unless noted;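 further: recombinant parasite enzyme with a five histidine tag at its C terminus; test concentration not given here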
Dihydroorotate dehydrogenase (quinone), mitochondrial (Plasmodium falciparum (isolate 3D7)), sequence (Q08210 whole entry, looked up): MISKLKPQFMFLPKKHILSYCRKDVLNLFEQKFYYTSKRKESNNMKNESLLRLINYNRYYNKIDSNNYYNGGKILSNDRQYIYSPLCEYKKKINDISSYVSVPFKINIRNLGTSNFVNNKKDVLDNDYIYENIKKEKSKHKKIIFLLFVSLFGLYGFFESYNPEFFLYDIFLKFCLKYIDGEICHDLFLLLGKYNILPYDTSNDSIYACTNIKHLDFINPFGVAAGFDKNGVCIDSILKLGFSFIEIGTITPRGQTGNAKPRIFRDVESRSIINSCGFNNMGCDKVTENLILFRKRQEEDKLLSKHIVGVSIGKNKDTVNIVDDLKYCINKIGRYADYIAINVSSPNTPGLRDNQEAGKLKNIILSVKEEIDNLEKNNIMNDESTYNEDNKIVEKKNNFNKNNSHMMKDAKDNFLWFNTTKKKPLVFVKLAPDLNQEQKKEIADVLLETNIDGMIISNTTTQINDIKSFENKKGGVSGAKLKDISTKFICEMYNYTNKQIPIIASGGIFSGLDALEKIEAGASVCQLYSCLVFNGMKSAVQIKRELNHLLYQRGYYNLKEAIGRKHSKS

[15] = P. aeruginosa biofilm formation inhibitors, primary screen, strain PAO1, LB-PBS medium, absorbance 600 nm (AID 1176); further: test concentration not given here; settings: P. aeruginosa PAO1 growth/biofilm, A600, 12 h; higher = more signal
[16] = S. cerevisiae RM11-1a growth modifiers, primary screen, strain RM11-1a, OD600, basal, 24 h (AID 1177); settings: OD600, 24 h; higher = more signal, called active from +8 up or from −8 down unless noted;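 further: cultures grown under basal conditions with no added stressor; test concentration not given here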
[17] = E. coli acrAB mutant growth effects, primary screen, E. coli filamentation inducers, strain DRC39, OD650, 24 h (AID 1178); settings: higher = more signal, called active from +8 up or from −8 down unless noted;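 further: growth measured as culture turbidity by optical density at 650 nm; test concentration not given here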
[18] = E. coli acrAB mutant growth effects, primary screen, E. coli filamentation inducers, strain DRC39, OD650, 48 h (AID 1179);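 further: screen aims at cell division blockers that make cells filament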; settings: E. coli DRC39 delta-acrAB growth, higher = more signal, called active from +8 up or from −8 down unless noted
[19] = RPMI8226 myeloma cell viability, profiling panel, resazurin fluorescence, basal, 24 h, PK04 Diversity Set (AID 1180); settings: higher = more signal; RPMI8226 viability, resazurin fluorescence, 24 h unless noted;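 further: RPMI8826 multiple myeloma cell line at 5000 cells per well; test concentration not given here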
[20] = target: E3 ubiquitin-protein ligase XIAP (Homo sapiens) (UniProt P98170); assay: XIAP binders, primary screen, biophysical, small-molecule microarray, fluorescence 635 nm (AID 1181); settings: small-molecule microarray binding, higher = more signal;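 further: score merges 667 nm emission and signal to noise over triplicate slides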
E3 ubiquitin-protein ligase XIAP (Homo sapiens), sequence (P98170 whole entry, looked up): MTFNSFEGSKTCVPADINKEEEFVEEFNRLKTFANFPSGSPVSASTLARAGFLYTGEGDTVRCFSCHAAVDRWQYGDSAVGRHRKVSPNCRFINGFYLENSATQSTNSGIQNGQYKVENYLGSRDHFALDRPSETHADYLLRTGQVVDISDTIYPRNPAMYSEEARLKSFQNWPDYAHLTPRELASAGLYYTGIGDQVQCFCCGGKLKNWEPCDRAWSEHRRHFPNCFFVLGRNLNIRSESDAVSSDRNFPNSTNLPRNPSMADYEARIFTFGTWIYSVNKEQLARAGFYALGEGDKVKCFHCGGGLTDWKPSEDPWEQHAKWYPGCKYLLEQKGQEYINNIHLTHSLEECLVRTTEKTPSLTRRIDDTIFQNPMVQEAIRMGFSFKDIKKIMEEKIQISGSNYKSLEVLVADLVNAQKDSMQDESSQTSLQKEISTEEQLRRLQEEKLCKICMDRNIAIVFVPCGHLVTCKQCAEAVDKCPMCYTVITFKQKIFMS

| SMILES | z-score [1] | z-score [2] | z-score [3] | z-score [4] | z-score [5] | z-score [6] | z-score [7] | z-score [8] | z-score [9] | z-score [10] | z-score [11] | z-score [12] | z-score [13] | composite z-score [14] | z-score [15] | z-score [16] | z-score [17] | z-score [18] | z-score [19] | composite z-score [20] |
| --- | --- | --- | --- | --- | --- | --- | --- | --- | --- | --- | --- | --- | --- | --- | --- | --- | --- | --- | --- | --- |
| CCCc1cc2c(n1Cc1ccc(C)cc1)C(C)C1CN(C(=O)c3ccccc3)C(C)(C(=O)OC)C21 (stereo not given) | 0.345 | -0.441 | 1.11 | -2.84 | -4.73 | 2.34 | -0.268 (inactive) | 0.00271 | -1.59 | -1.58 (inactive) | -0.492 | -0.283 (inactive) | -1.04 (inactive) | -1.07 (inactive) | 0.355 (inactive) | -0.654 (inactive) | 0.103 (inactive) | 0.357 (inactive) | -1.11 | 0.174 |
| COC(=O)[C@H]1C(=O)c2ccccc2O[C@@](C(=O)OC)(c2ccccc2)[C@@H]1c1ccccc1 | -0.513 | -0.328 | 0.159 | -1.16 | -0.144 | -0.598 | -0.31 (inactive) | -0.203 | 0.271 | -0.002 (inactive) | -0.515 | -0.54 (inactive) | -0.0272 (inactive) | 0.0983 (inactive) | -0.233 (inactive) | 0.174 (inactive) | 0.27 (inactive) | 0.419 (inactive) | 0.223 | 0.182 |
| COC(=O)[C@@]1(Cc2ccc(F)cc2)[C@H]2c3cc(C(=O)N(C)C)[nH]c3C[C@H]2CN1C(=O)c1ccccc1 | -0.632 | -0.597 | 0.337 | 0.334 | -0.425 [setting not given] | 0.174 | 0.0376 [setting not given] (inactive) | -0.101 [setting not given] | -0.872 | -0.868 [setting not given] (inactive) | -1.3 | 1.11 [setting not given] (inactive) | -0.811 [setting not given] (inactive) | 0.25 [setting not given] (inactive) | 0.191 (inactive) | 1.09 [setting not given] (inactive) | -0.119 [setting not given] (inactive) | 0.169 [E. coli growth] (inactive) | -0.487 [setting not given] | 0.0546 |
| CCCC=C(CCC)[C@@H](NP(=O)(c1ccccc1)c1ccccc1)c1ccccc1 | -0.0868 | -0.298 | 0.559 | -0.687 | -1.27 | -1.95 | 0.21 (inactive) | 0.368 | -1.5 | 1.82 (inactive) | 2.47 | 1.4 (inactive) | 1.16 (inactive) | 0.0585 (inactive) | 0.0944 (inactive) | -0.903 (inactive) | -0.486 (inactive) | -0.236 (inactive) | 1.3 | 0.0205 |
| c1ccc(-c2cc3c(nc2-c2ccccc2)CCNC3)cc1 | 0.765 | -0.106 | 0.246 | 0.195 | 0.145 | 0.506 | -0.239 (inactive) | 0.179 | -0.0254 | 0.983 (inactive) | 0.469 | -0.0743 (inactive) | 0.526 (inactive) | 1.07 (inactive) | -0.0933 (inactive) | 1.36 (inactive) | 0.306 (inactive) | -0.29 (inactive) | 0.938 | -0.0344 |
| CCCC[C@@H]1C[C@H]1[C@@H](NP(=O)(c1ccccc1)c1ccccc1)c1ccc(Cl)cc1 | -0.656 | -1.31 | -0.868 | -2.05 | -4.62 | -1.35 | -0.729 (inactive) | -0.861 | -1.11 | 2.22 (inactive) | 1.46 | -1.14 (inactive) | 0.105 (inactive) | -0.717 (inactive) | 0.122 (inactive) | -0.357 (inactive) | -0.429 (inactive) | -0.363 (inactive) | -0.0326 | 0.0077 |
| COC(=O)[C@@]1(Cc2ccccc2)[C@H]2c3cc(C(=O)N(C)C)[nH]c3C[C@H]2CN1C(=O)c1ccccc1 | -1.08 | -0.0276 | -0.78 | 0.047 | -0.458 | -0.592 | -0.562 (inactive) | 0.816 | -0.807 | 0.121 (inactive) | -0.154 | 0.887 (inactive) | -0.693 (inactive) | -0.434 (inactive) | 0.0944 (inactive) | 0.439 (inactive) | -0.513 (inactive) | 0.0889 (inactive) | -0.57 | 0.215 |
| CN1CCC(c2ccc(CO)cc2)=CC1C1CC1 (stereo not given) | 0.169 | -0.228 | 0.061 | -1.25 | 0.0447 | -0.851 | -0.625 (inactive) | 0.604 | -0.409 | -0.374 (inactive) | -0.777 | 0.574 (inactive) | -0.55 (inactive) | -0.54 (inactive) | -0.247 (inactive) | -0.123 (inactive) | 0.501 (inactive) | 0.389 (inactive) | -0.869 | 0.284 |
